Measurements from PubChem BioAssay.
Inconclusive results are not listed. Active and inactive are the calls of the source.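 Rule for the calls, unless noted: active = efflux inhibition above 0.42, the validation set average plus 4 SD; inconclusive = no clear call, values can overlap the other calls; inactive = the rest.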

Experiments:
[1] = rapamycin-like changes in RPL19A-GFP expression – cell-based, S. cerevisiae, multiplex flow cytometry, primary screen (AID 1862; in the data active = percent of DMSO control GFP below about 86%;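 note: lower values mimic rapamycin by blocking the RPL19A rise seen in DMSO cells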); conditions: S. cerevisiae RPL19A-GFP strain, flow cytometry fluorescence, 3 h; at 10 µM; stronger effect = lower value
[2] = TOR pathway GLN3 branch reporter MEP2-GFP changes – S. cerevisiae, multiplex flow cytometry, primary screen (AID 1867;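 active = GFP response, as percent of the DMSO control, above the screen-wide mean plus 3 SD, about 139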;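 note: median GFP channel fluorescence of barcode-gated MEP2-GFP cells measured by flow cytometry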); conditions: S. cerevisiae MEP2-GFP strain, 3 h, at 10 µM, stronger effect = higher value, 100% means same as DMSO wells
[3] = TOR pathway RTG branch CIT2 reporter changes – S. cerevisiae, GFP fusion, multiplex flow cytometry, primary screen (AID 1870;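 active = percent response above a set limit, the screen-wide mean plus 3 SD, cut at about 130% in these data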;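 note: barcoded CIT2-GFP strain pooled with four other GFP strains with rapamycin as positive control; median GFP fluorescence per well over plate mean of DMSO wells so 100% = DMSO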); conditions: S. cerevisiae CIT2-GFP expression, 3 h, at 10 µM, stronger effect = higher value
[4] = TOR pathway LAP4-GFP level changes – S. cerevisiae, multiplex flow cytometry, primary screen (AID 1873;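 active = GFP signal, as percent of the solvent control, above the screen mean plus 3 SD, about 149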); conditions: S. cerevisiae LAP4-GFP expression, 3 h, at 10 µM, stronger effect = higher value
[5] = yeast AGP1-GFP level changes, GLN3 branch – cell-based, multiplex flow cytometry, S. cerevisiae, primary screen (AID 1887;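 active = GFP signal above the screen-wide mean plus 3 SD, that is over about 124.5% of the solvent control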;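 note: AGP1-GFP fusion strain of S. cerevisiae within a five-strain barcoded multiplex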); conditions: 3 h, at 10 µM, stronger effect = higher value
[6] = reduced mouse 2C T cell binding to pMHC/ICAM-1 vesicles – MLPCN validation set, flow cytometry, LFA-1/ICAM-1 modulator project, pilot screen (AID 2523;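 active = response below a set limit, under 55% cells CD8-positive and vesicle-bound, and CD8 cells' 90th-percentile brightness under 279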;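 for vesicle binding response: mean PE anti-B7-1 fluorescence of CD8+ cells relative to row control; 100% = QL9-loaded vesicles with DMSO vehicle in the same plate row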); conditions: 2C mouse CD8+ T cells, at 7 µM, stronger effect = lower value; double positive events: measured here: CD8+/vesicle+ event percentage
[7] = target: Integrin beta-1 (Homo sapiens) + Integrin alpha-4 (Homo sapiens) (UniProt P13612+P05556); experiment: alpha4beta1 integrin LIBS antibody binding reduction – U937 cells, HUTS-21 mAb, flow cytometry, validation set, VLA-4 allosteric modulator project, pilot screen (AID 2674;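 active = inhibition above 50%, about 3 SD of the validation set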;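 note: antibody binding induced by the VLA-4 ligand LDV present at three times its Kd; 0% = LDV ligand with antibody and no compound and 100% = antibody without LDV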); conditions: HUTS-21 LIBS mAb binding, at 6.7 µM, stronger effect = higher value, binding induced by LDV ligand
[8] = calorie-restriction mimetic ROS inhibitors, yeast – validation compound set, pilot screen (AID 2706;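 active = superoxide response below 65% of plate, a cut near 3 SD across the whole screen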;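 note: yeast exposed to compound for one week at 30 degrees C before staining; 100% = mean of all compound wells on the same plate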); conditions: S. cerevisiae aging, superoxide DHE fluorescence; at 10 µM; stronger effect = lower value
[9] = target: Beta-adrenergic receptor kinase 1 (Homo sapiens) (UniProt P25098); experiment: GRK2 binders displacing RNA aptamer, biochemical, validation, human GRK2, bead flow cytometry (AID 488806;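 active = aptamer binding inhibition above 30%, about 3 SD of noise from non-fluorescent compounds; inactive = inhibition at or below 30%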); conditions: bead-bound GRK2, FAM-aptamer displacement, at 10 µM, stronger effect = higher value
[10] = target: Beta-2 adrenergic receptor (Homo sapiens) (UniProt P07550); experiment: agonist-induced loss of surface beta2AR – cell-based, FAP fluorogen, flow cytometry, validation set, pilot screen (AID 504459;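 active = percent response above 42, roughly 3 SD of non-fluorescent test compounds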;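 note: agonist-driven loss of surface beta2AR via internalization measured by FAP dye flow cytometry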); conditions: Am2.2-beta2AR cells, at 10 µM, stronger effect = higher value
[11] = target: AP-2 complex subunit beta (Homo sapiens) (UniProt P63010); experiment: beta-arrestin/AP2 interaction blockers – biochemical, validation set, GST-AP2 beads, flow cytometry, pilot screen (AID 504541;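 active = inhibition above 54%, about 3 SD of non-fluorescent compounds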;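 note: AP2 carries R879A mutation and is captured from E. coli lysate; bead-bound FITC arrestin peptide fluorescence measuring arrestin peptide binding to AP2; 0% = DMSO wells and 100% = excess unlabeled arrestin peptide control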); conditions: FITC arrestin peptide, at 10 µM, stronger effect = higher value, AP2 beta2 appendage fragment, R879A mutant
[12] = cytosolic pH regulators acting via V-ATPase – S. cerevisiae, pHLuorin, HTS validation (AID 504600; in the data active = response above about 15%;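 note: plate controls were DMSO for no effect and reference compound for full effect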); conditions: V-ATPase proton transport, at 10 µM, stronger effect = higher value
[13] = tested on: anti-desmoglein-3 scFv antibody binding to human DSG3; experiment: blockers of pathogenic pemphigus antibody–desmoglein-3 binding – biochemical, validation compound set, bead-based, flow cytometry, pilot screen (AID 588368;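 active = binding below the plate cutoff, the plate median minus 3 SD, with a reading above zero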;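 note: signal is the median channel fluorescence of bead-bound GFP antibody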); conditions: Protein G beads, DSG3-Fc, scFv-GFP binding, at 10 µM, stronger effect = lower value
[14] = Nile Red efflux blockade in pump-expressing yeast – validation compound set, multiplex, phenotypic, pilot screen (AID 588506);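 note: Nile Red retained in cells so higher fluorescence means more efflux inhibition; 0 = negative control wells and 1 = enniatin B 25 µM full block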; conditions: S. cerevisiae pump-expressing triplex, Nile Red efflux flow cytometry; at 10 µM; stronger effect = higher value; the pumps come from Candida albicans
[15] = target: ATP-binding cassette sub-family B member 6 (Homo sapiens) (UniProt Q9NP58); experiment: blockers of ABCB6-driven porphyrin uptake – K562-ABCB6 cells, flow cytometry, validation set, pilot screen (AID 588550;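 active = inhibition above the screen-wide mean plus 3 SD, about 51%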;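 note: 0% = DMSO wells and 100% = benzethonium chloride 70 µM positive control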); conditions: K562-ABCB6 porphyrin accumulation, 1 h, at 10 µM, stronger effect = higher value
[16] = AML differentiation inducers, ER-HoxA9 marrow cells – cell-based, GFP/MAC1 double positive, flow cytometry, validation set, primary screen (AID 588685;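 active = differentiation response of at least 50%, scaled between solvent and reference control, from cells with both markers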;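 note: compound exposure lasts four days before antibody staining and flow analysis; 0% = DMSO wells and 100% = 5 µM fulvestrant positive control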); conditions: stronger effect = higher value, normalized: vehicle 0, fulvestrant 100

ATP-binding cassette sub-family B member 6 (Homo sapiens), sequence (Q9NP58 whole entry, looked up): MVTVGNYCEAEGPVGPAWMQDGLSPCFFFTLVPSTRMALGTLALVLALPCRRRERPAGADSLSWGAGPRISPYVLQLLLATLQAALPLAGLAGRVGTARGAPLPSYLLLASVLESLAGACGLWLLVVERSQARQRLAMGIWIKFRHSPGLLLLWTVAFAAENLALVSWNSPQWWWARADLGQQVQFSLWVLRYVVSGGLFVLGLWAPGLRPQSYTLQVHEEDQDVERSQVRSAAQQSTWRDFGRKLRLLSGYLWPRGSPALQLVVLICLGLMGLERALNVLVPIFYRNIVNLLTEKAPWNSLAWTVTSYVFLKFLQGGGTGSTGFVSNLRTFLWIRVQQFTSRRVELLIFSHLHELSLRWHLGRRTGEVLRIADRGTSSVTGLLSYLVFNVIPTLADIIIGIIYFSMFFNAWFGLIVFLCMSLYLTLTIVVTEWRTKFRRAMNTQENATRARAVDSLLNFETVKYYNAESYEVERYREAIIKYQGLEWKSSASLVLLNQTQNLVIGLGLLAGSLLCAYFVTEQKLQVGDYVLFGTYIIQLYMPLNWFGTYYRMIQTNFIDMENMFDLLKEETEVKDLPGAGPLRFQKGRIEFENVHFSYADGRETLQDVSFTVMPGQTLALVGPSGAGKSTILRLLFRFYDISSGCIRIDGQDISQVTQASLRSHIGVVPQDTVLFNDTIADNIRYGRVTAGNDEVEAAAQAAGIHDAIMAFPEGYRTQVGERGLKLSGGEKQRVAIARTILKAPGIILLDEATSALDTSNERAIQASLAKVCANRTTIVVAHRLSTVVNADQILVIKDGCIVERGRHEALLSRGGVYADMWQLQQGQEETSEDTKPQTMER
Beta-2 adrenergic receptor (Homo sapiens), sequence (P07550 whole entry, looked up): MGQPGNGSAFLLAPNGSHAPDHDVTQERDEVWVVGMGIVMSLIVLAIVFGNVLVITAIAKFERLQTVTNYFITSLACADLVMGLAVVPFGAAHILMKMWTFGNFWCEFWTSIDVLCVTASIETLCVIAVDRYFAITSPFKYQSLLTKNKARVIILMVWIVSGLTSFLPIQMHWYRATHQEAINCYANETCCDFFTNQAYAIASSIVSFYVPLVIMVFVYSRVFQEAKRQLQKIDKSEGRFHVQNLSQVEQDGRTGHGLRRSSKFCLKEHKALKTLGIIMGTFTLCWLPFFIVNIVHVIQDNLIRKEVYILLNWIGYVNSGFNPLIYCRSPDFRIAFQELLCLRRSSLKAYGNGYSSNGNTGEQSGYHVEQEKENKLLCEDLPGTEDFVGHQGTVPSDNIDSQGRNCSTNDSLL
Integrin beta-1 (Homo sapiens) + Integrin alpha-4 (Homo sapiens), sequence (P05556 whole entry, looked up): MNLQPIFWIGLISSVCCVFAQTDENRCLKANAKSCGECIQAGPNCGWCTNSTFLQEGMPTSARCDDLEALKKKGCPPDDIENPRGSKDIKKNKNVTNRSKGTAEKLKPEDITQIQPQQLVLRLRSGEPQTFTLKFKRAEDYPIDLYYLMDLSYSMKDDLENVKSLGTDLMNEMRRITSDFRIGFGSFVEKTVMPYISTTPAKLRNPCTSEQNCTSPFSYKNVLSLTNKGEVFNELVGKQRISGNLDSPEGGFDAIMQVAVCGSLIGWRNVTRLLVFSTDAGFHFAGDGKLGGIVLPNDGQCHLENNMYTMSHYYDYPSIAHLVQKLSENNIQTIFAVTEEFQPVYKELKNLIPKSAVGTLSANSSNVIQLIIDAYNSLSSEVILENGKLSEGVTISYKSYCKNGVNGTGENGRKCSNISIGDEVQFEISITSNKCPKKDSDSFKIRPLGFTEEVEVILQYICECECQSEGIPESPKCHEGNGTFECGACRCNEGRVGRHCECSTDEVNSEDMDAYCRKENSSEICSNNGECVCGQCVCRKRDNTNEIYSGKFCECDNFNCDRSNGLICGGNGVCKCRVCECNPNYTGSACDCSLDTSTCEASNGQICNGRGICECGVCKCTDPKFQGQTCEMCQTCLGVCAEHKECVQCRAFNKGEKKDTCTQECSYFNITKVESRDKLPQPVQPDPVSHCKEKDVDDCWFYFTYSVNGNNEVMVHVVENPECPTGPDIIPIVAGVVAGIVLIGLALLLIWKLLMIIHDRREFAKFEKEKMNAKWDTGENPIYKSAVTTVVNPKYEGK
Integrin beta-1 (Homo sapiens) + Integrin alpha-4 (Homo sapiens), sequence (P13612 whole entry, looked up): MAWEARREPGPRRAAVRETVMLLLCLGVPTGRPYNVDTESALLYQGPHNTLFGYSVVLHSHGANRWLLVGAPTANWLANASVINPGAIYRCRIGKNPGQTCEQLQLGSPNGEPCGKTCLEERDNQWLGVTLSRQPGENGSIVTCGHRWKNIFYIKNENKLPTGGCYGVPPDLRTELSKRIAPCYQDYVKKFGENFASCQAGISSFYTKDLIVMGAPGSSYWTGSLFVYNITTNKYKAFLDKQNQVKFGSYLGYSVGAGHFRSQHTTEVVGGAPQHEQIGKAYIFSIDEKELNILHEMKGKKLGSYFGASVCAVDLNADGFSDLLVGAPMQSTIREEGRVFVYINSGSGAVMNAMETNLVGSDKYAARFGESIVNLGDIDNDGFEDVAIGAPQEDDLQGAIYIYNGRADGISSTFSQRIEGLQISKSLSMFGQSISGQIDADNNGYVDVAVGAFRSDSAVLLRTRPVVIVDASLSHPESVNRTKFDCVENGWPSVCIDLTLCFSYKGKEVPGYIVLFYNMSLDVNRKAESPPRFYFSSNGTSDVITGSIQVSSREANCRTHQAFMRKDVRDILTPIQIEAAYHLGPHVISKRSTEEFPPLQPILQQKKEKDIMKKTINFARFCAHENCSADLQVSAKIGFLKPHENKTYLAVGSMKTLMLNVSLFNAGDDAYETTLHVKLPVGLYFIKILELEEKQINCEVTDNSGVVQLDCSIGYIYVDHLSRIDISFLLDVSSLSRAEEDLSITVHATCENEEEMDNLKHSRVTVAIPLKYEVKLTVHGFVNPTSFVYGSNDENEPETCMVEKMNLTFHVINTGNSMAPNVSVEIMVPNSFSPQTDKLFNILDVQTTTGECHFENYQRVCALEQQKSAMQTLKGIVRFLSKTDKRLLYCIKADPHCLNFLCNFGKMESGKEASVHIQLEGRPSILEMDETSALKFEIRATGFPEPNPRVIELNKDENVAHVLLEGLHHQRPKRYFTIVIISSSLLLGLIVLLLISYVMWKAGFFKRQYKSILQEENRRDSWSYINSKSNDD
Beta-adrenergic receptor kinase 1 (Homo sapiens), sequence (P25098 whole entry, looked up): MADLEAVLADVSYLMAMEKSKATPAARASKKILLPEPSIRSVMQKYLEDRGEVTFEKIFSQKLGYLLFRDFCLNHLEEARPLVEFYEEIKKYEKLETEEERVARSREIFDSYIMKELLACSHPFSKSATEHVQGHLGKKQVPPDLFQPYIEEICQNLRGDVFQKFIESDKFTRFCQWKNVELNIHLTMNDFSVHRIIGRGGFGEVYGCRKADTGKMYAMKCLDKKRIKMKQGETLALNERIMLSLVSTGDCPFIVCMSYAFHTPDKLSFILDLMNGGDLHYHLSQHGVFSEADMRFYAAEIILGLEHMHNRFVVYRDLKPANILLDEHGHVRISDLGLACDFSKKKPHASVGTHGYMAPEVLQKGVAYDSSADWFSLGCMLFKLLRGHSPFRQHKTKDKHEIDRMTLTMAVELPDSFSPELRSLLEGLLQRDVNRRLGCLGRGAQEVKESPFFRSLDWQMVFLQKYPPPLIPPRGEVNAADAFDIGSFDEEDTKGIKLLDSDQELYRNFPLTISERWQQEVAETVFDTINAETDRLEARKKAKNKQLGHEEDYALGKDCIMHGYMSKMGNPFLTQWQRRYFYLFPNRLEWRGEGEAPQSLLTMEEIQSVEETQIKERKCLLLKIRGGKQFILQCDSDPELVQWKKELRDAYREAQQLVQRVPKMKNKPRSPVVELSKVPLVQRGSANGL
AP-2 complex subunit beta (Homo sapiens), sequence (P63010 whole entry, looked up, the tested form may be a part, one chain of several): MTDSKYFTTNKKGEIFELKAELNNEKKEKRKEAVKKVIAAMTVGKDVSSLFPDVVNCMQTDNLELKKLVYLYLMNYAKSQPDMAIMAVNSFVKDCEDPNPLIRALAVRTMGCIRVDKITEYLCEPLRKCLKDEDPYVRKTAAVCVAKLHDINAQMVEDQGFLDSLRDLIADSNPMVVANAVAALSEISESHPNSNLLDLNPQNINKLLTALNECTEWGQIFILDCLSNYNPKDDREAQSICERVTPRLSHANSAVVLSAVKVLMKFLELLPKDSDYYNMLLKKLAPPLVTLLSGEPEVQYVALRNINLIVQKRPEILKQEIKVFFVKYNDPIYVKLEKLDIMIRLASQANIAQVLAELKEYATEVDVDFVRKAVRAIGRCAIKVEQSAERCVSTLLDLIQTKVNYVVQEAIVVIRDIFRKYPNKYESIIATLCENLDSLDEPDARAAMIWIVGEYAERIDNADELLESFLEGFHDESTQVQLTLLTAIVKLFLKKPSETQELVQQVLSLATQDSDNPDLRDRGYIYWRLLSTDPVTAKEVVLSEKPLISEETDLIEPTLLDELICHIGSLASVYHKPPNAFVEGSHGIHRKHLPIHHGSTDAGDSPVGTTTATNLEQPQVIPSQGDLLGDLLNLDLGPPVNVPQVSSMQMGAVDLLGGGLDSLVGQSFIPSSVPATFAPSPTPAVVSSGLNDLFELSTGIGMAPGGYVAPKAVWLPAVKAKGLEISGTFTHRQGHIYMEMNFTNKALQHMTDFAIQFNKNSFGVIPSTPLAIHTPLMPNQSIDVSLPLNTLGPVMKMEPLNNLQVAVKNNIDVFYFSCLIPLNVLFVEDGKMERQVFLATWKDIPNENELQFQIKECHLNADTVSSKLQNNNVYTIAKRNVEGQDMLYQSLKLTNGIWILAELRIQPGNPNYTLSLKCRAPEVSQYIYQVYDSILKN

COc1ccc2c3c([nH]c2c1)C1(NCC3)C(=O)Nc2ccccc21 (stereo not given)
inactive: percent of DMSO control GFP [1] 95.4% | GFP response vs DMSO [2] 105% | percent response of DMSO control [3] 89.1% | GFP response vs DMSO [4] 103% | GFP response, % of DMSO [5] 101% | vesicle binding response [6] 175% | inhibition [7] -15.4% | superoxide response (% of plate) [8] 97.3% | aptamer binding inhibition [9] 0% | response [10] -10.9% | inhibition [11] 10.3% | response [12] -0.21% | binding (% of control) [13] 97.6% | efflux inhibition (fraction of control) [14] 0.05 | inhibition [15] -6% | differentiation response [16] 10.4%
59.5%: double positive events [6]

COc1cc(C2Nc3ccccc3C(=O)N2c2ccccc2)ccc1O (stereo not given)
active: response [12] 61.2%
62.9%: double positive events [6]
inactive: percent of DMSO control GFP [1] 109% | GFP response vs DMSO [2] 108% | percent response of DMSO control [3] 116% | GFP response vs DMSO [4] 93.3% | GFP response, % of DMSO [5] 103% | vesicle binding response [6] 256% | inhibition [7] 3.7% | superoxide response (% of plate) [8] 90% | aptamer binding inhibition [9] 0% | response [10] -10.2% | inhibition [11] -6.11% | binding (% of control) [13] 99.7% | efflux inhibition (fraction of control) [14] 0.18 | inhibition [15] 3% | differentiation response [16] 9.04%

NNC(=O)c1ccncc1
61.7%: double positive events [6]
inactive: percent of DMSO control GFP [1] 102% | GFP response vs DMSO [2] 113% | percent response of DMSO control [3] 93.9% | GFP response vs DMSO [4] 117% | GFP response, % of DMSO [5] 105% | vesicle binding response [6] 175% | inhibition [7] -14.1% | superoxide response (% of plate) [8] 90.8% | aptamer binding inhibition [9] 4% | response [10] -10.5% | inhibition [11] -2.19% | response [12] 2.56% | binding (% of control) [13] 98.4% | efflux inhibition (fraction of control) [14] -0.1 | inhibition [15] 1% | differentiation response [16] -2.4%

CC(C)CCNC(=O)[C@H](CC(C)C)NC(=O)[C@H]1O[C@@H]1C(=O)O
active: vesicle binding response [6] 39.4%
52.8%: double positive events [6]
inactive: percent of DMSO control GFP [1] 108% | GFP response vs DMSO [2] 101% | percent response of DMSO control [3] 112% | GFP response vs DMSO [4] 93.3% | GFP response, % of DMSO [5] 107% | inhibition [7] -4.6% | superoxide response (% of plate) [8] 96.2% | aptamer binding inhibition [9] 3% | response [10] -6.13% | inhibition [11] -12.3% | response [12] 1.19% | binding (% of control) [13] 98.4% | efflux inhibition (fraction of control) [14] 0.08 | inhibition [15] 3% | differentiation response [16] -1.71%

CC1(C)S[C@@H]2[C@H](NC(=O)Cc3ccccc3)C(=O)N2[C@H]1C(=O)O
inactive: percent of DMSO control GFP [1] 105% | GFP response vs DMSO [2] 102% | percent response of DMSO control [3] 98.3% | GFP response vs DMSO [4] 101% | GFP response, % of DMSO [5] 119% | vesicle binding response [6] 185% | inhibition [7] 15.1% | superoxide response (% of plate) [8] 92.1% | aptamer binding inhibition [9] 3% | response [10] -19.9% | inhibition [11] 1.23% | response [12] -1.26% | binding (% of control) [13] 99.7% | efflux inhibition (fraction of control) [14] 0.08 | inhibition [15] 10% | differentiation response [16] 2.89%
66.2%: double positive events [6]

NC(N)=NC(=O)Cc1c(Cl)cccc1Cl
inactive: percent of DMSO control GFP [1] 103% | GFP response vs DMSO [2] 110% | percent response of DMSO control [3] 97.8% | GFP response vs DMSO [4] 99.9% | GFP response, % of DMSO [5] 101% | vesicle binding response [6] 197% | inhibition [7] -4.6% | superoxide response (% of plate) [8] 109% | aptamer binding inhibition [9] -1% | response [10] -1.1% | inhibition [11] 18% | response [12] -2.92% | binding (% of control) [13] 98.2% | efflux inhibition (fraction of control) [14] -0.01 | inhibition [15] 18% | differentiation response [16] -2.69%
64.6%: double positive events [6]

O=C1c2ccccc2N2C(=O)c3ccccc3C2N1Cc1ccco1 (stereo not given)
inactive: percent of DMSO control GFP [1] 104% | GFP response vs DMSO [2] 104% | percent response of DMSO control [3] 110% | GFP response vs DMSO [4] 103% | GFP response, % of DMSO [5] 89.8% | vesicle binding response [6] 140% | inhibition [7] -2.43% | superoxide response (% of plate) [8] 95.6% | aptamer binding inhibition [9] 0% | response [10] -16.2% | inhibition [11] -5.51% | response [12] -3.39% | binding (% of control) [13] 99.6% | efflux inhibition (fraction of control) [14] 0.03 | inhibition [15] -8% | differentiation response [16] -1.65%
61%: double positive events [6]

C/C=C(/C(=C/C)c1ccc(O)cc1)c1ccc(O)cc1
63.9%: double positive events [6]
active: efflux inhibition (fraction of control) [14] 0.48
inactive: percent of DMSO control GFP [1] 90.4% | GFP response vs DMSO [2] 135% | percent response of DMSO control [3] 95.2% | GFP response vs DMSO [4] 81.4% | GFP response, % of DMSO [5] 87.7% | vesicle binding response [6] 170% | inhibition [7] 8.4% | superoxide response (% of plate) [8] 91.4% | aptamer binding inhibition [9] 2% | response [10] -4.98% | inhibition [11] 13.1% | response [12] -1.75% | binding (% of control) [13] 101% | inhibition [15] 4% | differentiation response [16] -7.37%

Nc1ccc(S(=O)(=O)NC(=O)c2ccccc2)cc1
inactive: percent of DMSO control GFP [1] 100% | GFP response vs DMSO [2] 103% | percent response of DMSO control [3] 96.6% | GFP response vs DMSO [4] 99.9% | GFP response, % of DMSO [5] 100% | vesicle binding response [6] 30.6% | inhibition [7] -6.68% | superoxide response (% of plate) [8] 110% | aptamer binding inhibition [9] 1% | response [10] -5.78% | inhibition [11] -15.4% | response [12] 5.4% | binding (% of control) [13] 99.3% | efflux inhibition (fraction of control) [14] -0.07 | inhibition [15] 11% | differentiation response [16] 1.22%
57.6%: double positive events [6]

CC(C)(C)c1ccc(/C=C/C(=O)N2CCCCC2)cc1
inactive: percent of DMSO control GFP [1] 96.1% | GFP response vs DMSO [2] 103% | percent response of DMSO control [3] 78.7% | GFP response vs DMSO [4] 116% | GFP response, % of DMSO [5] 97.7% | vesicle binding response [6] 150% | inhibition [7] 10.5% | superoxide response (% of plate) [8] 98.8% | aptamer binding inhibition [9] 1% | inhibition [11] 3.48% | response [12] -0.06% | binding (% of control) [13] 98.4% | efflux inhibition (fraction of control) [14] 0.26 | inhibition [15] 8% | differentiation response [16] 8.8%
active: response [10] 46.6%
59.2%: double positive events [6]
